Values joined by “and” are separate entries in the source; they are usually repeats but may differ in a detail not shown here. Identical values can stand only once. Among all 350,000 compounds or so, about 31,000 (8.9%) were called active. Not shown: some 15% with an inconclusive outcome. Calls follow the shape of the dose curve; as a rule, active = well fitted inhibition curve with a large enough effect; inconclusive = small, poorly fitted or top-dose-only effect; inactive = no such curve, though single readings can be large or run the other way. The full list was thinned out, with actives kept by preference. The source holds several records for some structures; these can differ, active in one and inactive in another.
These compounds were tested against Histone-lysine N-methyltransferase EHMT2 (Homo sapiens) (UniProt Q96KQ7) (assay: qHTS Assay for Inhibitors of Histone Lysine Methyltransferase G9a). Settings: G9a H3K9 monomethylation, AlphaScreen, 2 h; series mostly up to 59 µM; activity, negative = inhibition: at the top concentration.
Sequence of Histone-lysine N-methyltransferase EHMT2 (Homo sapiens) (Q96KQ7 913-1193 limits assumed): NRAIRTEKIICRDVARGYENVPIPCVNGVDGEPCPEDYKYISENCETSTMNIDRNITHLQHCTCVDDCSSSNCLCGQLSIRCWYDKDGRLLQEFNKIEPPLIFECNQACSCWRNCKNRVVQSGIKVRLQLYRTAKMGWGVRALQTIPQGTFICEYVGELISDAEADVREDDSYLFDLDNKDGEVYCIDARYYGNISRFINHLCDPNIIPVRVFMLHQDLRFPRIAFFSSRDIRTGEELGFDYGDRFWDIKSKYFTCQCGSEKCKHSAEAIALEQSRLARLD
Summary of the method: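 Compounds were preincubated with 20 nM G9a for 15 min, after which biotinylated H3K9 peptide (500 nM) and SAM (20 uM) started a 2 h room-temperature reaction. Monomethylated product was quantified by antibody-based AlphaScreen chemiluminescence.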
% is scaled to controls: 0 for no effect and ±100 for the full control effect; potency is read from the fitted curve at half-maximal effect.
Also: nearly all actives have a fitted effect of over 75% in size.

| Compound | activity, negative = inhibition | Potency |
| --- | --- | --- |
| C/C(=N\NC(=S)NC1CCCCC1)c1ccc(C)o1 |  | 50.1 µM (active) |
| CCN(CC(=O)Nc1c(F)cccc1F)C(=O)CN1c2cccc3cccc(c23)S1(=O)=O | 5.18% [at 0.501 µM] (inactive) |  |
| CC(C)OC(=O)C(C#N)c1nc2ccccc2nc1N1CCN(Cc2ccccc2)CC1 (stereo not given) | 53% (inactive) |  |
| Cc1ccc(NC2(C#N)C(=O)Nc3ccccc32)cc1 (stereo not given) | -25.6% [at 2.33 µM] (inactive) |  |
| O=C(c1cccc(F)c1)N1CCC2(CC1)CCN(c1ccccc1)CC2 | -4.3% [at 12.7 µM] (inactive) |  |
| CCCOc1ccc(C(=O)Nc2ccc3oc(-c4cccc(Cl)c4Cl)nc3c2)cc1 | -29.8% (inactive) |  |
| CC(C)n1c(-c2cccs2)nc2ccccc21 | 0.456% (inactive) |  |
| N#C/C(=C\c1ccc(O)c(O)c1)C(=O)NCc1ccccc1 |  | 5.01 µM (active) and 5.62 µM (active) and 4.74 µM (active) |
| Nc1nc(-c2ccccc2)cc(-c2ccccc2)n1 | 3.85% [at 102 µM] (inactive) |  |
| Cc1cccc(NC(=O)Nc2ccc(OCc3ccccc3)cc2)n1 | 8.02% [at 2.33 µM] (inactive) |  |
| Cc1ccccc1OCC(=O)Nc1ccc2c(c1)ncn2C | -10.2% [at 0.501 µM] (inactive) |  |
| CCc1ccc(-n2nc(C)c3c(C)cc(=O)n(CC(=O)Nc4ccc(F)cc4C)c32)cc1 | 13.4% (inactive) |  |
| CNS(=O)(=O)c1ccc(C(=O)NCC(=O)NCCc2ccc3c(c2)OCCO3)cc1 | -2.43% [at 12.7 µM] (inactive) |  |
| CC(C)NC(=O)/C(C#N)=C\c1ccc(N(C)C)c(Br)c1 |  | 39.8 µM (active) |
| Cn1c(=O)n(C)c2cc(/C=N/NC(=O)c3cccc(Br)c3)ccc21 | 20.1% (inactive) |  |
| O=c1n(Cc2cccc(C(F)(F)F)c2)c2ccccc2c2nc(-c3ccccc3)nn12 | 6.25% (inactive) |  |
| CCOC(=O)c1sc(NC(=O)c2ccncc2)nc1C | 16.5% (inactive) |  |
| O=C(c1cc2ccccc2o1)N1CCN(S(=O)(=O)c2ccc(Cl)s2)CC1 | 0.973% [at 2.33 µM] (inactive) |  |
| Cc1ccc(NC(=O)c2ccccn2)cc1S(=O)(=O)N1CCOCC1 | 3.07% [at 102 µM] (inactive) |  |
| COc1ccc(-c2nnc(SCC(=O)Nc3cccnc3Cl)n2C)cc1 |  | 20 µM (active) |
| CC(C)c1ccc(N(C(=O)c2ccco2)C(C(=O)NC2CCCC2)c2cccnc2)cc1 (stereo not given) | 20.6% [at 102 µM] (inactive) |  |
| COc1ccc(-c2nc(CN3CCC(C(=O)NCCN(CC(C)C)CC(C)C)CC3)c(C)o2)cc1OC | -43.1% (inactive) |  |
| CCS(=O)(=O)c1ncc(N(Cc2ccc(F)cc2)Cc2ccco2)c(C(=O)Nc2cc(C)ccc2C)n1 | 3.17% (inactive) |  |

| Compound | activity, negative = inhibition | Potency |
| --- | --- | --- |
| CCOC(=O)N1CCN(C(=O)c2cn(C)c3ccc(S(=O)(=O)N4CCCC4)cc3c2=O)CC1 | -3.84% (inactive) |  |
| COc1ccc(N2CCN(C(=O)COC(=O)c3cccc(S(=O)(=O)Nc4ccccc4OC)c3)CC2)cc1 |  | 15.8 µM (active) |
| Cc1occc1C(=O)Nc1nnc(-c2ccncc2)s1 | -37.1% [at 12.7 µM] (inactive) |  |
| Cc1cc(N2CCN(c3cccc(C(F)(F)F)c3)CC2)n2nc(-c3ccccc3)nc2n1 | -4.4% (inactive) |  |
| COC(=O)c1ccc2c(c1)N(CC(=O)Nc1ccc(C)c(C)c1)C(=O)c1ccccc1S2 | -3.69% (inactive) |  |
| CNC(=O)COc1ccc(S(=O)(=O)Nc2ccccc2)cc1 |  | 50.1 µM (active) |
| CCn1cc(C(=O)N2CCN(c3cc(C)ccc3C)CC2)c(=O)c2cc(S(=O)(=O)N(C)C3CCCCC3)ccc21 | -33.5% (inactive) |  |
| CC1CCc2c(sc3nc4n(c(=O)c23)CCS4)C1 (stereo not given) |  | 50.1 µM (active) |
| Cc1cccc(C(=O)N2CCCC(Nc3ccc(C(C)C)cc3)C2)n1 (stereo not given) |  | 56.2 µM (active) |
| COc1ccc(C)cc1NC(=O)c1cc(-c2ccccc2)nc2c1cnn2C(C)C | 0.616% [at 12.7 µM] (inactive) |  |
| O=C(CN1CCCSc2ccccc21)N1CCN(S(=O)(=O)c2cccc(F)c2)CC1 | 15.4% [at 12.7 µM] (inactive) |  |
| Nc1ccc(C(=O)NCc2ccccc2)cc1 | -1.36% [at 102 µM] (inactive) |  |
| S=C(Nc1cccc(Br)c1)N1CCn2cccc2C1c1cccnc1 (stereo not given) |  | 50.1 µM (active) |
| Cc1ccccc1C(=O)Nc1cc(C)c(O)c(-c2nc3ccccc3o2)c1 | 0.528% (inactive) |  |
| O=C(/C=C/c1cccc([N+](=O)[O-])c1)OCC(=O)N1CCOCC1 | 12.5% [at 12.7 µM] (inactive) |  |
| COc1ccc(OC)c(-n2nnc(-c3nc(-c4cc(OC)c(OC)c(OC)c4)no3)c2C)c1 | -32.2% (inactive) |  |
| CC(C)(C)OC(=O)N1CCC(c2c(C(=O)N3CCc4ccccc4C3)cnn2-c2ccc(F)cc2)CC1 | -8.88% (inactive) |  |
| CC(C(=O)N(C)CC(=O)Nc1ccccc1C(F)(F)F)N1C(=O)c2ccccc2C1=O (stereo not given) | 8.77% [at 12.7 µM] (inactive) |  |
| CC1=CC(C)(C)Nc2ccc(OC(=O)C(Cc3ccccc3)N3C(=O)C4CCCCC4C3=O)cc21 (stereo not given) |  | 50.1 µM (active) |
| O=C(/C=C/c1cccc(C(F)(F)F)c1)N1CCN(c2ccccn2)CC1 | 13.1% [at 102 µM] (inactive) |  |
| CN(CC(=O)Nc1ccc(Cl)cc1)C(=O)c1ccc(COc2ccccc2)cc1 | 18.8% (inactive) |  |
| Cc1ccc(NC(=O)c2cc3cc(C)ccc3n2C)cc1 | -9.16% (inactive) |  |
| O=C(CSc1n[nH]c(-c2ccccc2)n1)N1CCCCC1 | 3.52% (inactive) |  |

| Compound | activity, negative = inhibition | Potency |
| --- | --- | --- |
| CC(C)C(C)NC(=O)COc1nc2ccccc2nc1N(C)C1CCCCC1 (stereo not given) | -5.83% [at 102 µM] (inactive) |  |
| O=C(N[C@@H](Cc1c[nH]c2ccccc12)C(=O)O)OCC1c2ccccc2-c2ccccc21 | -0.61% [at 0.501 µM] (inactive) |  |
| COc1ccc(CNC(=O)COC(=O)c2ccc(C)c(S(=O)(=O)N3CCOCC3)c2)cc1OC | -2.29% (inactive) |  |
| O=C1c2cccc3cccc(c23)C(=O)N1c1cccc(O)c1 | 21.1% [at 2.33 µM] (inactive) |  |
| CCCCC/C=C/C1=CC(=O)C[C@H](c2ccc(Cl)cc2)C1 | 8.79% [at 0.501 µM] (inactive) |  |
| CC(CC(=O)N1CCN(c2ccccc2)CC1)c1ccccc1 (stereo not given) | 19.1% (inactive) |  |
| COc1ccc(NC(=O)CSc2nc3ncccc3[nH]2)c(OC)c1 | 5.44% (inactive) |  |
| CCOc1ccccc1NC(=O)CSc1ncc(S(=O)(=O)c2ccc(C(C)(C)C)cc2)c(=O)[nH]1 | 3.14% (inactive) |  |
| Cc1ccc(NC(=O)c2cccc(N(C)C)c2)cc1NC(=O)c1ccc(O)cc1 |  | inactive and 14.1 µM (active) |
| O=C(c1ccc(-n2cnnn2)cc1)N1CCN(C(c2ccccc2)c2ccccc2)CC1 | 0.701% (inactive) |  |
| CCOCCn1[nH]c2ccccc2c1=O | -9.31% [at 2.33 µM] (inactive) |  |
| O=C(O)c1ccccc1C(=O)Nc1ccccc1[N+](=O)[O-] | -29.3% [at 102 µM] (inactive) |  |
| COc1ccc(NC(=O)CSc2nc(N)c(-c3ccccc3)c(=O)[nH]2)cc1 | -21.3% (inactive) |  |
| CSc1ccccc1NC(=O)c1cnc2sc(C)cn2c1=O | -1.35% (inactive) |  |
| O=C(O)c1cccc(S(=O)(=O)N2CC=C(c3ccccc3)CC2)c1 | 23% [at 12.7 µM] (inactive) |  |
| O=C(NCCCO)c1nn(-c2ccc(Cl)cc2)nc1CO | 5.62% (inactive) |  |
| O=C(O)C1CCCN1S(=O)(=O)c1ccc(Br)cc1 (stereo not given) | -11.1% [at 0.501 µM] (inactive) |  |
| Cc1occc1-c1nnc(SCC(=O)NC2CCCCC2)o1 | 9.17% [at 12.7 µM] (inactive) |  |
| O=C(NCc1ccccc1)[C@H]1C[C@@H]1[C@H](NP(=O)(c1ccccc1)c1ccccc1)c1ccccc1 |  | 28.2 µM (active) |
| Cc1ccc(N2C(=O)c3ccccc3C2(O)c2ncc[nH]2)cc1 (stereo not given) |  | 7.08 µM (active) |
| CC1CC(C)CN(C(=O)COC(=O)c2ccc3ncsc3c2)C1 (stereo not given) | -10.9% [at 12.7 µM] (inactive) |  |
| COc1cccc(N2CC(NS(=O)(=O)c3cccs3)CC2=O)c1 (stereo not given) | 4.26% [at 102 µM] (inactive) |  |
| CC(NC(=O)c1cccc(S(=O)(=O)N2CCc3ccccc3C2)c1)c1ccco1 (stereo not given) | 5.8% (inactive) |  |

| Compound | activity, negative = inhibition | Potency |
| --- | --- | --- |
| S=C(NC1CCCCC1)NN1CCOCC1 |  | 50.1 µM (active) |
| CCN(CC)S(=O)(=O)c1ccc2c(c1)N(CC(=O)NCC(C)c1ccccc1)C(=O)CO2 (stereo not given) | -7.99% (inactive) |  |
| COc1ccc(C2(C)ON(c3ccccc3C(F)(F)F)C2=O)cc1 (stereo not given) | 1.68% [at 2.33 µM] (inactive) |  |
| CN(C)CCCNC(=O)c1ccc2[nH]c3ccccc3c2c1 | 38.1% [at 0.501 µM] (inactive) |  |
| CCOC(=O)c1sc2nc(CSCC(=O)OCc3ccc(C(=O)OC)o3)[nH]c(=O)c2c1C | -43.1% (inactive) |  |
| COc1ccc(CNC(=O)CCc2c(C)nn(-c3ccc(N4CCCC4)nn3)c2C)cc1 | 11.4% (inactive) |  |
| O=C(CCn1c(=O)c2ccccc2n(Cc2ccc(Cl)cc2)c1=O)NCc1ccc2c(c1)OCO2 | -6.19% (inactive) |  |
| Cc1cccc(OCC(=O)N(Cc2ccc(C(C)C)cc2)Cc2ccco2)c1C | 92.4% (inactive) |  |
| S=c1[nH]nc(-c2cccnc2)n1/N=C/C(Cl)=C\c1ccccc1 |  | 0.891 µM (active) |
| COc1ccc(NC(=O)CCc2nnc3n(CC(C)C)c(=O)c4ccccc4n23)cc1OC | 8.79% (inactive) |  |
| O=C(Nc1ccc(F)cc1)N1CCN(c2ccc(F)cc2)CC1 | 1.61% [at 102 µM] (inactive) |  |
| O=C(Cc1ccccc1)NC(=S)Nc1ccc(N2CCCCC2)cc1 |  | 7.94 µM (active) |
| O=C(CN1CCSCC1)N/N=C/c1ccc(Cl)cc1 |  | 11.2 µM (active) |
| CCCN1CCN(CCCNC(=O)Cn2nc(CC)n3c(cc4occc43)c2=O)CC1 | 2.34% (inactive) |  |
| Cc1ccc(NC(=O)CSc2nc3c(c(=O)[nH]2)CN(Cc2ccc4c(c2)OCO4)CC3)cc1C | -35.4% (inactive) |  |
| CC(CCN1CCN=C1N(C)C)c1ccccc1 (stereo not given) | 11.1% [at 2.33 µM] (inactive) |  |
| O=C(OCC1OC(Oc2ccc(O)cc2)C(O)C(O)C1O)c1ccccc1 (stereo not given) | 2.48% [at 12.7 µM] (inactive) |  |
| CC(C)(C)OC(=O)N1CCC(c2c(C(=O)Nc3ccc4c(c3)OCO4)cnn2-c2ccccc2)CC1 | -5.36% (inactive) |  |
| O=S(=O)(NC1CCN(S(=O)(=O)c2ccc3c(c2)OCCO3)CC1)c1c(F)cccc1F | 3.66% [at 12.7 µM] (inactive) |  |
| CCOC(=O)c1cnc2c(C)cc(C)cc2c1Nc1ccc(N2CCOCC2)cc1 |  | 10 µM (active) |
| Cc1ccc(OCCC(=O)Nc2ccc(S(=O)(=O)Nc3nccs3)cc2)cc1 | 15% [at 12.7 µM] (inactive) |  |
